Experimental data reported in PubChem BioAssay (NCI).
About 83,000 compounds went through this panel and 20% of them were active in at least one assay; those are over-represented in the sample as a whole.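 Single-dose data. Exposure time 48 hours. Values below 10 considered active.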 Activity calls are given as the source filed them.

What was measured:
Assay in all cases: NCI-60 one-dose screen, 48 h (100 = growth as untreated, 0 = no growth, -100 = all killed)
Settings in all cases: 10 µM
NCI-H23 lung = tested on: NCI-H23 lung
NCI-H226 lung = tested on: NCI-H226 lung
HOP-62 NSCLC = tested on: HOP-62 NSCLC
NCI-H460 lung = tested on: NCI-H460 lung
HOP-92 NSCLC = tested on: HOP-92 NSCLC
NCI-H522 lung = tested on: NCI-H522 lung
A549/ATCC NSCLC = tested on: A549/ATCC NSCLC
786-0 renal = tested on: 786-0 renal
COLO 205 colon = tested on: COLO 205 colon

Measured: growth

COc1cc(-c2csc(NC(=O)Nc3cc(C(F)(F)F)cc(C(F)(F)F)c3)n2)cc(OC)c1OC
active: NCI-H23 lung 4.18% | HOP-92 NSCLC -25.9% | NCI-H522 lung -14.6% | COLO 205 colon 0.569%
inactive: NCI-H226 lung 24.8% | HOP-62 NSCLC 13.1% | NCI-H460 lung 10.9% | A549/ATCC NSCLC 11.9% | 786-0 renal 13.4%

CCN(CC)c1ccc(/C=C2\SC(=O)C(Nc3nnc(-c4cccnc4SCc4ccccc4)o3)C2=O)cc1 (centres undefined)
active: NCI-H460 lung 3.5% | NCI-H522 lung -17.6%
inactive: NCI-H23 lung 21.7% | NCI-H226 lung 20.1% | HOP-62 NSCLC 30.5% | A549/ATCC NSCLC 12.2%

COc1ccc(C(=O)COc2cccc(/C=C3\Cc4ccccc4C3=O)c2)cc1
inactive: NCI-H23 lung 74.5% | NCI-H226 lung 73.4% | HOP-62 NSCLC 93.2% | NCI-H460 lung 111% | HOP-92 NSCLC 48.7% | NCI-H522 lung 56.6% | 786-0 renal 82.2% | COLO 205 colon 124%

COc1ccc2c(c1)C(CC(=O)NN)CCC2 (centres undefined)
inactive: NCI-H23 lung 92.7% | NCI-H226 lung 101% | HOP-62 NSCLC 106% | NCI-H460 lung 109% | HOP-92 NSCLC 93.7% | A549/ATCC NSCLC 93.4% | 786-0 renal 109% | COLO 205 colon 113%

COc1ccccc1N1CCCSC1=Nc1ccccc1
active: HOP-62 NSCLC -5.39%
inactive: NCI-H23 lung 104% | NCI-H226 lung 107% | NCI-H460 lung 99.7% | HOP-92 NSCLC 68.4% | NCI-H522 lung 71.9% | A549/ATCC NSCLC 99.2% | COLO 205 colon 104%

O=C(O)Cc1ccc(O)c(O)c1
inactive: NCI-H23 lung 103% | NCI-H226 lung 98.2% | HOP-62 NSCLC 99.3% | NCI-H460 lung 100% | HOP-92 NSCLC 109% | NCI-H522 lung 106% | A549/ATCC NSCLC 102% | 786-0 renal 105% | COLO 205 colon 103%

CC(C)=CCC/C(C)=C/CC/C(C)=C/CC/C=C(\C)CC/C=C(\C)CCC(=O)Nc1ccn(C2OC(CO)C(O)C2(F)F)c(=O)n1 (centres undefined)
inactive: NCI-H23 lung 25.3% | NCI-H226 lung 50.3% | HOP-62 NSCLC 11.1% | HOP-92 NSCLC 10.2% | NCI-H522 lung 26.1% | COLO 205 colon 43.5%
active: NCI-H460 lung 6.85% | 786-0 renal -11.2%

CC(=O)C1CCC2C3CC=C4CC(SC(=N)N)CCC4(C)C3CCC12C (centres undefined)
inactive: NCI-H23 lung 61.8% | NCI-H226 lung 56.6% | HOP-62 NSCLC 82.5% | NCI-H460 lung 16.7% | HOP-92 NSCLC 30.2% | NCI-H522 lung 61.5% | A549/ATCC NSCLC 47.5% | 786-0 renal 48%
active: COLO 205 colon -100%

COc1cc(N)c2ncccc2c1SC
inactive: NCI-H23 lung 93.6% | NCI-H226 lung 106% | HOP-62 NSCLC 107% | NCI-H460 lung 105% | HOP-92 NSCLC 94.6% | A549/ATCC NSCLC 99.5% | 786-0 renal 116%

O=C(COc1cccc(/C=C2\CSc3ccc(Cl)cc3C2=O)c1)c1ccc(Cl)cc1
inactive: NCI-H23 lung 75.1% | NCI-H226 lung 84.3% | HOP-62 NSCLC 83.6% | NCI-H460 lung 91.3% | HOP-92 NSCLC 15.6% | NCI-H522 lung 36.8% | 786-0 renal 94.6% | COLO 205 colon 115%

COc1cc(-c2nn(-c3ccc(NC(=O)NCCCNC(=O)c4ccccc4)cc3)cc2-c2ccncc2)ccc1Cl
active: NCI-H460 lung 6.81% | HOP-92 NSCLC -0.43% | NCI-H522 lung 3.7% | COLO 205 colon -43.4%
inactive: NCI-H23 lung 28.8% | NCI-H226 lung 56.1% | HOP-62 NSCLC 41.5% | A549/ATCC NSCLC 26% | 786-0 renal 14.8%

CC[C@H]1OC(=O)[C@H](C)[C@@H](O[C@H]2C[C@@](C)(OC)[C@@H](O)[C@H](C)O2)[C@H](C)[C@@H](O[C@@H]2O[C@H](C)C[C@H](N(C)C)[C@H]2O)[C@](C)(OC)C/C(C)=C2/O[C@@]1(C)C=C2C
inactive: NCI-H23 lung 83.9% | NCI-H226 lung 84.6% | HOP-62 NSCLC 77.9% | HOP-92 NSCLC 36.3% | NCI-H522 lung 44.4% | A549/ATCC NSCLC 61.9% | 786-0 renal 72%
active: NCI-H460 lung -49.6% | COLO 205 colon -47.3%

N#Cc1ccc(C(=O)CSc2nccc(Nc3ccc(C(=O)O)cc3)n2)cc1
inactive: NCI-H23 lung 100% | NCI-H226 lung 101% | HOP-62 NSCLC 108% | NCI-H460 lung 104% | HOP-92 NSCLC 104% | NCI-H522 lung 94.4% | A549/ATCC NSCLC 102% | 786-0 renal 104% | COLO 205 colon 110%

Cc1ccc(C2NC(=S)N3C(c4ccc(C)cc4)NC(=S)N23)cc1 (centres undefined)
inactive: NCI-H23 lung 38.9% | NCI-H226 lung 63.1% | A549/ATCC NSCLC 32% | COLO 205 colon 44%
active: HOP-62 NSCLC -45.6% | NCI-H460 lung 9.7% | HOP-92 NSCLC -3.05% | NCI-H522 lung -39.2%

C=CCNCCN1C(=O)c2ccc3c4c(ccc(c24)C1=O)C(=O)N(CCNCC=C)C3=O
active: NCI-H23 lung -36.4% | NCI-H226 lung -51.6% | HOP-62 NSCLC -28.7% | NCI-H460 lung -39.3% | HOP-92 NSCLC -34.5% | NCI-H522 lung -79.7% | A549/ATCC NSCLC -71.4% | 786-0 renal -2.95% | COLO 205 colon -90.5%
